# Inconclusive results are not listed. Activity calls are given as the source filed them. Unless noted, calls follow the shape of the dose curve; as a rule, active = well fitted curve in the direction sought with a large enough effect; inconclusive = small, poorly fitted or top-dose-only effect, or another doubt; inactive = no such curve, though single readings can be large; an effect the other way counts as inactive or inconclusive.
# What was measured:
# [1] = target: DNA repair nuclease/redox regulator APEX1 (Homo sapiens) (UniProt P27695); experiment: qHTS Validation Assay for Inhibitors of the Human Apurinic/apyrimidinic Endonuclease 1 (APE1) (AID 1705;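 also: TAMRA fluorescence gain over two minutes as APE1 cuts a quenched THF abasic duplex; % is scaled to controls: 0 for no effect and ±100 for the full control effect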)
# In short: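 Read-out: TAMRA fluorescence (525 nm ex, 598 nm em) from cleavage of a quenched THF abasic-site duplex, 50 nM final; activity taken as intensity change between third and first of three reads 60 s apart.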
# [2] = Counterscreen for APE1 Inhibitors: Fluorescent Dye Displacement Validation Assay (AID 1707);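 also: plate controls were ThO with dsDNA and no compound for no effect and ThO without dsDNA for full effect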
# In short: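 Assay buffer: Tris-HCl pH7.5 with 50mM NaCl, 2 mM MgCl2, 0.01% Tween-20. Dye 250 nM, duplex 50 nM final. Readout: decrease in ThO endpoint fluorescence, 480 nm excitation, 540 nm emission.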
# [3] = target: Endonuclease 4 (Escherichia coli (strain K12)) (UniProt P0A6C1); experiment: Counterscreen for APE1 Inhibitors: qHTS Validation Assay for Inhibitors of Endonuclease IV (AID 1708); also: % is scaled to controls: 0 for no effect and ±100 for the full control effect
# In short: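 qHTS concentration-response format; LOPAC1280 tested under APE1-screen conditions. 2 nM enzyme, 15 min compound preincubation at RT, then 50 nM TAMRA/BHQ-2 abasic substrate; kinetic fluorescence read, three reads at 60 s intervals.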
# [4] = qHTS for differential inhibitors of proliferation of Plasmodium falciparum line 7G8 (AID 1815);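 also: potency is read from the fitted curve at half-maximal effect; parasite growth measured after three days of incubation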
# [5] = qHTS for differential inhibitors of proliferation of Plasmodium falciparum line GB4 (AID 1816); conditions: Potency: Plasmodium falciparum GB4 proliferation inhibition;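 also: potency is read from the fitted curve at half-maximal effect; parasite growth measured after 72 h incubation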
# [6] = qHTS for differential inhibitors of proliferation of Plasmodium falciparum line W2 (AID 1883); conditions: Potency: Plasmodium falciparum W2 proliferation inhibition;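 also: potency is read from the fitted curve at half-maximal effect; parasites grown with compound for 72 h before lysis and staining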
# [7] = target: Ferritin light chain (Equus caballus) (UniProt P02791); experiment: qHTS Validation Assay for Identification of Novel General Anesthetics (AID 2323); also: % is scaled to controls: 0 for no effect and ±100 for the full control effect
# In short: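 10 uM horse-spleen apoferritin + 1-AMA (50% saturated, PBS); cpd pin-transferred, 10 min RT. Ex 380/Em 535 nm endpoint. Activity normalized between free 1-AMA and 1-AMA/apoferritin; 4-parameter Hill fit of concentration-response.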
# [8] = target: ATP-dependent DNA helicase Q1 (Homo sapiens) (UniProt P46063); experiment: qHTS Validation Assay for Inhibitors of RecQ-Like Dna Helicase 1 (RECQ1) (AID 2353);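 also: plate controls were DMSO vehicle for no effect and enzyme-free control for full effect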
# In short: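 50 nM RECQ1T1 preincubated 15 min with compound in Tris pH 8.0 buffer with MgCl2, DTT, Tween-20 and 2.5 ug/ml poly(dI-dC); started with 200 nM TAMRA/BHQ-2 forked duplex and 2 mM ATP. Unwinding read as fluorescence (525/598 nm), two reads 2 h apart.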
# [9] = Quantitative high throughput screen for delayed death inhibitors of the malarial parasite plastid, 48 hour incubation (AID 488752); also: % is scaled to controls: 0 for no effect and ±100 for the full control effect; nearly all actives have a fitted effect of over 65% in size
# In short: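 Readout is firefly luciferase luminescence from a reporter integrated into the parasite genome, with lower signal taken as inhibited growth. Infected red cells (0.1% parasitemia, 2% hematocrit final) are cultured with compound for one 48 h cycle at 37 C.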
# [10] = target: M-phase phosphoprotein 8 (Homo sapiens) (UniProt Q99549); experiment: qHTS Validation Assay for Inhibitors for MPP8 Chromodomain Interactions with Methylated Histone Tails (AID 488949);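 also: AlphaScreen signal from MPP8 chromodomain bound to biotinylated H3K9me3 peptide; top concentration of the series differs between compounds; % is scaled to controls: 0 for no effect and ±100 for the full control effect; nearly all actives have a fitted effect of over 55% in size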
# In short: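 AlphaScreen read-out: streptavidin donor and nickel chelate acceptor beads (final 10 ug/mL), 30 min in the dark at RT. Complex of 50 nM MPP8 and 50 nM b-H3(1-18)K9me3 peptide had been exposed to compounds for 30 min beforehand.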
# [11] = target: Transient receptor potential cation channel subfamily V member 1 (Homo sapiens) (UniProt Q8NER1); experiment: HTS Assay for Compounds that Act as Enhancers of the Vanilloid Receptor 1 (AID 488979); also: 0% is about no effect
# In short: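 Calcium influx kinetics via Fluo-8 (480/520 nm) in TRPV1-expressing cells, 2000/well cultured overnight at 35.5C. Compound-alone read 3 min (agonist phase), followed by EC20 capsaicin challenge for 2 min (enhancer phase).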
# [12] = target: Thyrotropin receptor (Homo sapiens) (UniProt P16473); experiment: qHTS Assay for Antagonists of the Thyroid Stimulating Hormone Receptor (AID 488980); also: 0% is about no effect
# In short: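 TSHR-HEK293 cells; 70 uM RO 20-1724 PDE inhibitor; compound + EC80 TSH (4 nM final); anti-cAMP cryptate antibody/cAMP-d2 in lysis buffer, 30 min RT; HTRF 665/620 nm read.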
# [13] = target: Thyrotropin-releasing hormone receptor (Homo sapiens) (UniProt P34981); experiment: qHTS for Small Molecule Agonists and Allosteric Enhancers of Human TRH Receptor: Validation Screen for Agonists (AID 493127;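 active = calcium activation more than 3 SD above the typical response in the agonist read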;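 also: intracellular calcium rise by fluo-8 fluorescence before TRH EC20 addition; 0% is about no effect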); conditions: TRH receptor agonist cell assay; at 2 µM; stronger effect = higher value
# In short: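 Cells 2000/well, 10% FCS, 18 h 33.5C/5% CO2 → fluo-8 Ca dye, RT 30 min–1.5 h → FDSS baseline 10 × 1 s → compound added → 230 cycles (1 s/cycle) agonist mode. TRH controls.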
# [14] = target: Galactokinase (Homo sapiens) (UniProt P51570); experiment: qHTS Validation Assay for Inhibitors of Human Galactokinase (GALK) (AID 493189); also: 0% is about no effect
# In short: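 Luminescence from leftover ATP (Kinase-Glo Plus, 10 min) served as read-out after a 1 h room-temperature reaction of 5 nM GALK, 100 uM galactose and 35 uM ATP at pH8.0.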
# [15] = Validation screen for small molecules that induce DNA re-replication in SW480 colon adenocarcinoma cells (AID 504364); also: 0% is about no effect
# In short: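 250 cells/well; compound pinned in; 48 hr, 37 C, 5% CO2; Hoechst added, 40 min; nuclear fluorescence imaged, 405 ex / 500-530 em; re-replication scored as increase in high-intensity nuclei.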
# [16] = target: Rap guanine nucleotide exchange factor 3 (Homo sapiens) (UniProt O95398); experiment: Counterscreen qHTS for agonist of cAMP-regulated guanine nucleotide exchange factor 3 (EPAC1) (AID 1645889); also: potency is read from the fitted curve at half-maximal effect; nearly all actives have a fitted effect of over 40% in size
# In short: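 Rap1B-BODIPY-GDP 250 nM + GDP 50 uM; cpds 7-pt, final 9.74 nM–152 uM (activator mode) or from 7.32 nM upwards (inhibitor mode); RT; FI 480/540 nm at 5 and 30 min, then ± cAMP, reread.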
# [17] = target: Catechol O-methyltransferase (Homo sapiens) (UniProt P21964); experiment: Confirmatory Screen for Target Class Profiling of Small Molecule Inhibitors of Methyltransferases (AID 1745852; calls by dose curve; as to activity change, negative = inhibition: % is scaled to controls: 0 for no effect and ±100 for the full control effect); conditions: MTase-Glo luminescence, SAH detection, recombinant enzyme; measured here: COMT max response; stronger effect = lower value
# [18] = target: Guanidinoacetate N-methyltransferase (Homo sapiens) (UniProt Q14353); experiment: as above; conditions: activity change, negative = inhibition: at 57.3 µM (top of the series) unless noted
# [19] = target: Nicotinamide N-methyltransferase (Homo sapiens) (UniProt P40261); experiment: as above; conditions: MTase-Glo luminescence, SAH detection, recombinant enzyme; measured here: NNMT max response; stronger effect = lower value
# [20] = target: Phenylethanolamine N-methyltransferase (Homo sapiens) (UniProt P11086); experiment: as above; conditions: MTase-Glo luminescence, SAH detection, recombinant enzyme; measured here: PNMT max response; stronger effect = lower value
# Phenylethanolamine N-methyltransferase (Homo sapiens), sequence (P11086 whole entry, looked up): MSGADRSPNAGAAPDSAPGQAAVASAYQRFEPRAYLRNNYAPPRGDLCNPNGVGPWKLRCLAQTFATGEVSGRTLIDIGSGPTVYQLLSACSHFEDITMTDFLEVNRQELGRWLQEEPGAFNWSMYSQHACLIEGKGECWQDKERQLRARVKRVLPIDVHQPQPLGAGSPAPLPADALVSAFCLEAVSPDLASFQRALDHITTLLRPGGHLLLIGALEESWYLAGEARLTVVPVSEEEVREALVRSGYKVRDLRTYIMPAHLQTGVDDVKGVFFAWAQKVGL
# Nicotinamide N-methyltransferase (Homo sapiens), sequence (P40261 whole entry, looked up): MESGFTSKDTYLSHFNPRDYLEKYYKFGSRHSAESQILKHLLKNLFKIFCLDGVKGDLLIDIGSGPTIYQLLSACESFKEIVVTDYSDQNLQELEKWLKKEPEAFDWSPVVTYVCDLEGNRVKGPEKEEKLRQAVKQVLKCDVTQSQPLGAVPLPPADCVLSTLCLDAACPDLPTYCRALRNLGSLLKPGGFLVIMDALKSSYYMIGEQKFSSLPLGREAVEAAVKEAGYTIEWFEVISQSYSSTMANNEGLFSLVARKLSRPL
# Catechol O-methyltransferase (Homo sapiens), sequence (P21964 whole entry, looked up): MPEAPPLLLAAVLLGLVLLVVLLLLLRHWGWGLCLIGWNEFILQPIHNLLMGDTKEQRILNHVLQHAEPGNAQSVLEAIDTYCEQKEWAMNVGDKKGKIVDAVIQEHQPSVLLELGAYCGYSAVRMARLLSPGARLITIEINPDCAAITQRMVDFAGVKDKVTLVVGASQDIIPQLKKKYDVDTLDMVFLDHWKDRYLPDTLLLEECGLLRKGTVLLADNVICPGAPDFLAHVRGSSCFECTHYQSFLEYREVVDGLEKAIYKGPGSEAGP
# M-phase phosphoprotein 8 (Homo sapiens), sequence (Q99549 whole entry, looked up): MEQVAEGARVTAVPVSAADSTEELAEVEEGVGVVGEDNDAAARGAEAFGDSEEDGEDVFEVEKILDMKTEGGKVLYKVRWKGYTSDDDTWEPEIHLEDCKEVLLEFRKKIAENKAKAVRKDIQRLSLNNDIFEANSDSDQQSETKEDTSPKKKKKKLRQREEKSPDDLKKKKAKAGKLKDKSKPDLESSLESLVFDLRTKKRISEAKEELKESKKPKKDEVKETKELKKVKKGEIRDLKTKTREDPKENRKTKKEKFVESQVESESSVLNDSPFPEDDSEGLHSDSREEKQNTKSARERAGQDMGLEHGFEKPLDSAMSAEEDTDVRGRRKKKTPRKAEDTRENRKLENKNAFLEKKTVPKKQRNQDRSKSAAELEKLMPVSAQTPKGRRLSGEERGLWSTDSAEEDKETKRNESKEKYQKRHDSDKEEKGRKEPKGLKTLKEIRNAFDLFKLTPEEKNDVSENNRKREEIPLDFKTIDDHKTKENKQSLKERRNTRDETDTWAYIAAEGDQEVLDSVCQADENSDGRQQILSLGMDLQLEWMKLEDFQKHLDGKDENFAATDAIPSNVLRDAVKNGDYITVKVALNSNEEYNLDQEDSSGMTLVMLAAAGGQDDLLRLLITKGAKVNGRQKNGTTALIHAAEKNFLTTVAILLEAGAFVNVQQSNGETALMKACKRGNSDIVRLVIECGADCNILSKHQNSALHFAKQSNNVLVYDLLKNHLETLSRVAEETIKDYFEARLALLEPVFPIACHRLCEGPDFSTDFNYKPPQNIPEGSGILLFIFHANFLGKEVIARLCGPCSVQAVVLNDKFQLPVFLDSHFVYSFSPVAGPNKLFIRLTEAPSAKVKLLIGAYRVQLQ
# Ferritin light chain (Equus caballus), sequence (P02791 2-175 limits assumed): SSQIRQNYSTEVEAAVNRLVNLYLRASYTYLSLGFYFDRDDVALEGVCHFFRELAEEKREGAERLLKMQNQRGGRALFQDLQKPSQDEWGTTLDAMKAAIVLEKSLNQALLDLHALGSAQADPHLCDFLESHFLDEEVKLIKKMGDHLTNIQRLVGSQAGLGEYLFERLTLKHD
# Thyrotropin-releasing hormone receptor (Homo sapiens), sequence (P34981 whole entry, looked up): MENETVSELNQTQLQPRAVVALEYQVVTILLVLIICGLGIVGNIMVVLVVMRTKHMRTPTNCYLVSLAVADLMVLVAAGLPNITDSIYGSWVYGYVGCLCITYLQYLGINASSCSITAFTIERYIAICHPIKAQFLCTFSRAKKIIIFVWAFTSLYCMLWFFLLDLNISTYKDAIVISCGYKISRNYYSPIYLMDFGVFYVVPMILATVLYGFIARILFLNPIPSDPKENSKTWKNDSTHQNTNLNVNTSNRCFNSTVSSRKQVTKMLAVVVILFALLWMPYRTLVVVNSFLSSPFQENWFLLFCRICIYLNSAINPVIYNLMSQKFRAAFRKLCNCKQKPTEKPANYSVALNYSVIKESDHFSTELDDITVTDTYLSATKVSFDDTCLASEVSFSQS
# Thyrotropin receptor (Homo sapiens), sequence (P16473 whole entry, looked up): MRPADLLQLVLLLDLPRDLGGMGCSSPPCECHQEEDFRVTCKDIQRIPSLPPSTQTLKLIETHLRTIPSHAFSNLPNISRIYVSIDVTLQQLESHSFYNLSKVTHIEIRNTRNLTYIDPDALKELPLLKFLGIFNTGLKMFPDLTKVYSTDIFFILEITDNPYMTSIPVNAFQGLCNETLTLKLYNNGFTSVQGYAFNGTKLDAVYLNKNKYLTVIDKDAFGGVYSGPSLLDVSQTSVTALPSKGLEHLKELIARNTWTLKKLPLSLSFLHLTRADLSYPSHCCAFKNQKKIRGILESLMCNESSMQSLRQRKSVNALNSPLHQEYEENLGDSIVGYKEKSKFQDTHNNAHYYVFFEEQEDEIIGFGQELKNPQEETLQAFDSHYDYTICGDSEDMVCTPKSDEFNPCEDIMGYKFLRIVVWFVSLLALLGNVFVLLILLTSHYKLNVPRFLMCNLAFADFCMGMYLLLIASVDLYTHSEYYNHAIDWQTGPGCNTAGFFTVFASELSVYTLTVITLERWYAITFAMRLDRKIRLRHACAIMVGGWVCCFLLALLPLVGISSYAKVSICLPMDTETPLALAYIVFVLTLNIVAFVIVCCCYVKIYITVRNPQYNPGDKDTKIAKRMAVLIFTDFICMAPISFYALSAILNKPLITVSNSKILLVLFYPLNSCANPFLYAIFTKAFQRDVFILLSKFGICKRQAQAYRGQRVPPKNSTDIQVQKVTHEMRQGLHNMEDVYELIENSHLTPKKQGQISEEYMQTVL
# Galactokinase (Homo sapiens), sequence (P51570 whole entry, looked up): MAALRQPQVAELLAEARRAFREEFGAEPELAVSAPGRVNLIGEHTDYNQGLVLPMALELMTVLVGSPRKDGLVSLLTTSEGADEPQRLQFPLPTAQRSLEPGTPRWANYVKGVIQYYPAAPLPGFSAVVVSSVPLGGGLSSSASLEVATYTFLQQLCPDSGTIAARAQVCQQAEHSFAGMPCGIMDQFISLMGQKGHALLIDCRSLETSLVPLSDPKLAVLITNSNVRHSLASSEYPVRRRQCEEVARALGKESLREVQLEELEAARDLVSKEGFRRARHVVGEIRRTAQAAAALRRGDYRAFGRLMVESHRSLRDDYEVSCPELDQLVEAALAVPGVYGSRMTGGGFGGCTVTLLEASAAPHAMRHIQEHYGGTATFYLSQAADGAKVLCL
# DNA repair nuclease/redox regulator APEX1 (Homo sapiens), sequence (P27695 whole entry, looked up): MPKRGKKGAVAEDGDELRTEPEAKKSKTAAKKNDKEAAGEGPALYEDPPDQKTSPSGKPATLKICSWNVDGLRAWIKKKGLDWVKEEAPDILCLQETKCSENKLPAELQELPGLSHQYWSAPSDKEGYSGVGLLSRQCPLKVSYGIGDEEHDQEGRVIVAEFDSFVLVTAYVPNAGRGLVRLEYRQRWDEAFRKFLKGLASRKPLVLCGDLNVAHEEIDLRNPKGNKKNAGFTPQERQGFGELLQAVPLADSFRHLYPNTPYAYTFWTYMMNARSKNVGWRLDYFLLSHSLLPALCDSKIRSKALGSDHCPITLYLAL
# Transient receptor potential cation channel subfamily V member 1 (Homo sapiens), sequence (Q8NER1 whole entry, looked up): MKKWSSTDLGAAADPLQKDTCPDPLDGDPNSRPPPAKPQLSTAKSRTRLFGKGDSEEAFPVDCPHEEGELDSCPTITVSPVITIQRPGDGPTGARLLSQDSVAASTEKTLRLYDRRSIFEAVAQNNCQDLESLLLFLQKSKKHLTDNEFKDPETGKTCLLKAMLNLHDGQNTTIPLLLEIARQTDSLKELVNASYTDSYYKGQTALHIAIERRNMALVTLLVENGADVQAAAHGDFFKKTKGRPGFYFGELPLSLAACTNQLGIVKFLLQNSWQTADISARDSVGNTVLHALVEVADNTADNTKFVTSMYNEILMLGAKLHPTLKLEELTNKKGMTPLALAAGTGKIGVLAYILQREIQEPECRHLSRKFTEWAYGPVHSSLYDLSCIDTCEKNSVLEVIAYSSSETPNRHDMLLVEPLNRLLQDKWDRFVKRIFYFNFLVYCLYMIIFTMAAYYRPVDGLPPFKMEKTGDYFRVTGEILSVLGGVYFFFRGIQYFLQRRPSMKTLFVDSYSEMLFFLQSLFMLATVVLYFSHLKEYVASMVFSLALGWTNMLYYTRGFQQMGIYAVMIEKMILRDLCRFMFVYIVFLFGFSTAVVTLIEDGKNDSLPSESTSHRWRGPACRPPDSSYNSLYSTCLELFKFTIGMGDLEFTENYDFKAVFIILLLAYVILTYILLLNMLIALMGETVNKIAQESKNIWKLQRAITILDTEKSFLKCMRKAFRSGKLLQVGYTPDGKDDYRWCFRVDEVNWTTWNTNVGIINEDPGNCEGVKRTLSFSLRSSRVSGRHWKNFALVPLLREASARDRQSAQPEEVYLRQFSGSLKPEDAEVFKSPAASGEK
compound,measurement,setting,value
CC(=O)SC1CC2=CC(=O)CC[C@]2(C)C2CC[C@@]3(C)[C@@H](CC[C@@]34CCC(=O)O4)C12 (some centres undefined),Potency,[1],inactive
same,outcome,[2],inactive
same,Potency,[3],inactive
same,Potency,[4],11.2 µM (active)
same,Potency,[5],7.94 µM (active)
same,Potency,[6],7.08 µM (active)
same,outcome,[7],inactive
same,outcome,[8],inactive
same,Potency,[9],inactive
same,Potency,[10],inactive
same,outcome,[11],inactive
same,outcome,[12],inactive
same,activation,[13],1.19% (inactive)
same,outcome,[14],inactive
same,Potency,[15],inactive
CCOC(=O)c1sc(NC(=O)CN2C(=O)NC3(CC(C)CC(C)(C)C3)C2=O)cc1C (centres undefined),Potency,[16],89.1 µM (active)
CCCC1c2cccn2CCN1C(=O)Nc1ccc(Br)cc1F (centres undefined),activity,[17],-8.21%
same,"activity change, negative = inhibition",[18],-4.98%
same,activity,[19],-17%
same,activity,[20],-10.2%
CCN(CCc1nc2ccc(C)cc2[nH]1)C(=O)c1ccccc1C1CCNC1 (centres undefined),activity,[17],6.01%
same,"activity change, negative = inhibition",[18],8.24%
same,activity,[19],7.78%
same,activity,[20],8.18%

# — PubChem BioAssay (NCATS)
